Rows were chosen to be rich in hits. Some 7.5% of all compounds tested hit in one or more screens of this group.
Giardia FBPA inh – inhibitors of Giardia lamblia fructose-1,6-bisphosphate aldolase; A8B2U2; purified Giardia FBPA; Potency, µM (highest dose often 59.6 µM), without a hit: at the highest dose activity, negative = inhibition, usual class: inhibitors; actives 0.71% (n = 290,000); further: potency means the concentration at half of the fitted maximal effect; nearly all actives have a fitted effect of over 55% in size
Target sequence (A8B2U2 whole entry, looked up): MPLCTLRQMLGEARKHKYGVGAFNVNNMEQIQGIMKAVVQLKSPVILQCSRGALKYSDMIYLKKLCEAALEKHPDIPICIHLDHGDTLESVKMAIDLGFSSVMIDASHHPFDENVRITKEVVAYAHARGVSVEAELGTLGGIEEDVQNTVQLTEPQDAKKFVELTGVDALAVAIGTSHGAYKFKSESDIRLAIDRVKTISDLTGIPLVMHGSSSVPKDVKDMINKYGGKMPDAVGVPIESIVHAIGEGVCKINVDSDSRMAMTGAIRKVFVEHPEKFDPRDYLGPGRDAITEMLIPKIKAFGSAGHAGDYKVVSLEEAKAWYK
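40 nM FBPA preincubated 10 min at RT with compound (up to 57.5 uM final), then substrate plus GAPDH/TPI/NAD/arsenate coupling and diaphorase/resazurin added. Fluorescence read after 20 min at RT, 525/598 nm.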
Vaccinia Venus – vaccinia inhibition (Venus reporter); Vaccinia virus Venus reporter expression, fluorescence; Potency, µM (highest dose often 36.5 µM), without a hit: at the highest dose activity change, negative = inhibition, usual class: inhibitors; actives 0.46% (n = 330,000); AID 720580; calls by dose curve; tested in A549 cells; further: potency means the concentration at half of the fitted maximal effect; nearly all actives have a fitted effect of over 30% in size
Vaccinia mCherry – inhibitors of vaccinia virus infection (mCherry reporter signal); Vaccinia virus mCherry reporter infection, fluorescence; Potency, µM (doses to about 36.5 µM), inactives show at the top dose activity change, negative = inhibition, actives largely listed as inhibitors; actives 0.63% (n = 310,000); AID 720579; calls by dose curve; tested in A549 cells; further: potency means the concentration at half of the fitted maximal effect; nearly all actives have a fitted effect of over 35% in size
HCV inh – HCV inhibition; Potency, µM (top dose mostly 41.8 µM), for inactives: top-dose activity change, negative = inhibition, usual class: inhibitors; actives 3.4% (n = 340,000); Huh7.5.1 HCVcc-Cre infection, luciferase reporter, 44 h; AID 651820; further: potency means the concentration at half of the fitted maximal effect
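A cell-based infection assay in which seeded cells (1,000 per well) receive test compound after 4 h, are inoculated with HCVcc-Cre at approximately 0.5 moi, and are incubated 44 h before luminescence detection.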
HCMV antiviral – blocks human cytomegalovirus replication. activity change, negative = inhibition, % at 57.5 µM. AID 1259415. actives 4.5% (n = 410,000). HFF cells, HCMV-luciferase reporter, 72 h; hits give low values; in the data active means activity change below about -60%; inconclusive means no clear call, values can overlap the other calls; inactive means above about -39%
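Two compound doses tested in HFFs infected with HCMV-luciferase, MOI 1 PFU/cell, 72 h at 37C. Lysate luminescence read with OneGlo; data normalized against buffer-only and 10uM Salinomycin inhibitor controls.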
FMDV inh – foot and mouth disease virus antiviral activity. Potency, µM (doses to about 57.9 µM), inactives show top-dose activity change, negative = inhibition, actives largely listed as inhibitors. FMDV antiviral cell-based qHTS. actives 1.2% (n = 410,000). AID 1159524; calls by dose curve; tested in HEK293T cells; further: read-out not given here; potency means the concentration at half of the fitted maximal effect; nearly all actives have a fitted effect of over 45% in size
Numbers without * were called inactive; i = inactive; ? = inconclusive; / = not tested or not shown; ! = not confirmed by another sample. Unless noted, the call rests on the fitted dose curve; in most records, active means well fitted curve in the direction sought with a large enough effect; inconclusive means small, poorly fitted or top-dose-only effect, or another doubt; inactive means no such curve, though single readings can be large; an effect the other way counts as inactive or inconclusive. On the % scale 0 is the no-effect control and ±100 the full control effect.

SMILES | Giardia FBPA inh | Vaccinia Venus | Vaccinia mCherry | HCV inh | HCMV antiviral | FMDV inh
Cc1ccc2[nH]c3c(NCc4ccco4)ncnc3c2c1 | 2% | ? | ? | 11µM* | -94* | -10%
COc1cccc(C(=O)Nc2ccc(C(=O)OCc3cc(=O)n4nc(C5CC5)sc4n3)cc2)c1 | / | -17% | -17% | / | 43 | -30%
OCC1OC(c2ccc(O)cc2O)C(O)C1O (centres undefined) | / | 2% | -5% | / | -15 | 0%
COc1ccc(C(NC(C)=O)c2cc(Cl)c3cccnc3c2O)cc1 (centres undefined) | 12% | / | / | 10µM* | -99* | -18%
O=C(CNC(=O)c1ccc(Cl)cc1)OCC(=O)c1ccccc1 | 4% | -9% | -14% | 5% | -31 | -3%
COCc1c(C#N)c(NCc2cc(OC)c(OC)c(OC)c2)nc(C)c1[N+](=O)[O-] | -8% | -21% | -1% | 11µM* | -34 | 14µM*
Cc1nc(NCC(=O)c2c[nH]c3ccccc23)sc1C | / | -27% | -21% | / | / | /
O=C(CSc1nc2ncccc2o1)Nc1cccc(C(F)(F)F)c1 | / | -3% | -2% | / | 56 | -6%
COc1cccc(NC(=O)Cn2c(=O)n(-c3ccccc3)c(=O)c3c2c2cc(OC)ccc2n3C)c1 | / | -11% | 8% | / | 7 | 1%
CCc1ccc(CN(C(=O)Nc2cccc(Cl)c2)c2ccccn2)cc1 | / | -10% | -13% | / | 24 | 36%
CC(Oc1cccc(Br)c1)C(=O)NNC(=O)c1ccccn1 (centres undefined) | / | / | / | 5µM* | / | 0%
COC(=O)c1ccc(NC(=S)N2CCN(CCO)CC2)cc1 | -10% | / | / | 9% | 23 | -8%
O=C(Nc1ccc(OCc2cc(=O)n3c4c(sc3n2)CCCC4)cc1)c1ccccc1 | / | ? | 1% | / | -105* | -4%
CCC(C)N(C(=O)Cn1nnc(-c2ccc(Cl)cc2)n1)C1CCS(=O)(=O)C1 (centres undefined) | / | -10% | i | -2% | -3 | -8%
COc1ccc(CC(N)c2csc(NC(=O)c3cccc(OC(F)(F)F)c3)n2)cc1 (centres undefined) | / | ? | ? | / | -27 | -25%
O=C(NC1CCC(O)CC1)c1ccc(-c2ccc([N+](=O)[O-])cc2)o1 (centres undefined) | -3% | / | / | ? | 64 | 13%
O=c1cc(-c2ccc(O)cc2)oc2ccc(O)cc12 | 7% | -11% | ? | 32µM* | 84 | 27%
N#CC1=C(N)Oc2c(ccc3cccnc23)C1c1ccccc1 (centres undefined) | -11% | / | / | ? | -25 | ?
CCCC(=O)C1=C(O)C(C(=O)OC)C(C)(C)CC1=Nc1ccncc1 (centres undefined) | 8% | -1% | / | 7% | 16 | 17%
S=C(c1cn(CCOc2ccccc2)c2ccccc12)N1CCCC1 | 4% | ? | ? | 11µM* | 1 | -18%
Cc1ccccc1C1=CC(=O)CC(C)(C)C1=O | / | / | / | / | -19 | /
O=C(NNC(=O)c1cccc(S(=O)(=O)N2CCc3ccccc32)c1)c1ccccc1 | 4% | ? | -29% | 5µM* | ? | 0%
Cc1cccc(NC2=NC(C)(C)N=C(N)N2)c1 | -1% | 1µM* | ? | ? | -98* | -19%
CCN1CCN(Cc2ccc(NC(=O)c3ccc(C)c(NC(=O)c4cncc(-c5cccs5)c4)c3)cc2C(F)(F)F)CC1 | / | 16µM* | ? | ? | / | -16%
C=Cn1cc[n+](CC(=O)c2ccc(C)cc2)c1 | 0% | -13% | -4% | 5% | -68* | -7%
Cc1ccc(-c2cc[n+](Cc3ccccc3)cc2)cc1 | 0% | -15% | -29% | ? | ? | ?
Cc1cccc(N2CCN(C(=O)CCC(=O)N3CC(C)Oc4ccc(C)cc43)CC2C)c1 (centres undefined) | -3% | ? | ? | ? | -15 | 28µM*
CCCCN1CC[C@H]2C=CC[C@@H](C(=O)NCc3cccnc3)[C@H]2C1=O | / | -25% | -2% | / | / | /
O=C(c1ccco1)N1CCN(C(=O)c2ccco2)C1=S | / | ? | i | ? | 57 | 32µM*
Cc1cccc(NC(=O)c2sc3nc(-c4ccccc4)cn3c2C)n1 | -15% | -23% | -25% | 13µM* | ? | /

Assay outcomes: PubChem, National Center for Advancing Translational Sciences (NCATS)
